Mdm2 MdmX PPI: disrupts the human Mdm2-MdmX interaction | O15151+Q00987 | SaOS-2 split-luciferase Mdm2/MdmX complementation, luminescence | inhibition, % at 8 µM | 330,000 tested, 3% active | AID 485346;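 active = inhibition of at least 50% at 8 µM in the primary screen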
Bfl-1 A1 inh: inhibitors of the anti-apoptotic protein A1, read as caspase activation; caspase activation, % (no concentration beside the values); 330,000 tested, 0.066% active; MEF A1-2A-BIM cells, Caspase-Glo 3/7 luminescence, 3 h; percent of clofoctol response, vehicle zero;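 active = over half of replicate activation scores above 10%, or exactly half above 10 with the replicate mean above 10; inconclusive = replicate mean below 10 yet half the replicates above 10; inactive = over half of replicates below 10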
CSC inhib: cancer stem cell inhibition; 300,000 tested, 1.1% active; inhibition, % at 7.5 µM; cancer stem cell-like cells viability, luminescence; in the data active = inhibition above about 75%; inconclusive = no clear call, values can overlap the other calls; tested in HMLE shEcad cells
Beta cell apopt: blocks beta cell apoptosis. 300,000 tested, 0.8% active. protection from apoptosis, % (no concentration beside the values). INS-1E cytokine-induced death, ATP luminescence, 48 h; percent of positive-control rescue, neutral wells zero;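 active = Every replicate reaches about 75%, or at least half do and their mean reaches it too, limit read from the data; inconclusive = At least half of replicates reach the limit but their mean does not; inactive = Under half of replicates reach the limit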;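 also: 0% = cytokine-treated negative control wells and 100% = positive control rescue; higher means more ATP so stronger rescue from cytokine killing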
aSyn UTR inh: 5' untranslated region of α-synuclein, MLPCN primary screen | alpha-synuclein 5'UTR reporter, inhibitor activity | inhibition, % (tested at 7.5 µM) | 300,000 tested, 0.82% active | AID 1813; in the data active = inhibition above about 60%; inconclusive = no clear call, values can overlap the other calls;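 also: H4 neuroglioblastoma cells stably carrying SNCA 5'UTR luciferase fusion; 0% = DMSO wells and 100% = positive control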
Mdm2-MdmX conf: confirmation of human Mdm2/MdmX interaction inhibitors; shares compounds with Mdm2 MdmX PPI; Mdm2-MdmX binding, luminescent assay; inhibition, % at 8 µM; 10,000 tested, 55% active; in the data active = inhibition above about 40%
FLuc counter: inhibits full-length luciferase, flagging false Mdm2/MdmX hits. SaOS-2 full-length luciferase counterscreen, luminescence. inhibition, % at 8 µM. 6,200 tested, 77% active. shares compounds with Mdm2 MdmX PPI;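 active = mean inhibition at 8 µM reaching about 37%, which flags the compound as non-specific, limit read from the data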;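 also: p53-null SaOS-2 cells with luciferase driven by a doxycycline-inducible promoter; compound on cells about two nights before reading with doxycycline added after day one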
Numbers without * were called inactive; u = inconclusive; x = no result shown. This is a sample that favours compounds with a hit; in the whole collection about 4.1% have one here.

SMILES	Mdm2 MdmX PPI	Bfl-1 A1 inh	CSC inhib	Beta cell apopt	aSyn UTR inh	Mdm2-MdmX conf	FLuc counter
CCOC(=O)N1C(=O)[C@@](c2ccc(Cl)cc2)(C(C)C)N1C(=O)OCC	88*	4	78*	22	0	62*	33
CC(=O)Nc1ccccc1NC(=O)c1cc(C)ccc1C	4	0	-8	0	0	x	x
CC(=O)NC(CC(=O)NC(C)c1ccc(Cl)cc1Cl)c1ccccc1 (centres undefined)	12	0	3	3	15	x	x
O=C(CN1CCCCC1)NC(=O)NC1CCCC1	20	0	-17	0	3	x	x
CCN(C(=O)COC(=O)c1oc2ccccc2c1C)c1c(N)n(Cc2ccccc2)c(=O)[nH]c1=O	12	0	-5	-1	x	x	x
Cc1nn(C)c(C)c1CN(C)S(=O)(=O)c1ccc(F)cc1	13	-1	2	4	-1	x	x
Cc1ccc(N=Cc2c(O)n(-c3ccc4c(c3)OCO4)c(=O)c3ccccc23)cc1	69*	0	22	59	48	42*	36*
COc1ccccc1NC(=O)C(C)OC(=O)/C(=C/c1ccccc1)NC(C)=O (centres undefined)	14	0	-7	5	5	x	x
COc1ccc(-n2cc(-c3ccccc3)c3c(N4CCOCC4)ncnc32)cc1	74*	0	102*	9	36	62*	80*
O=C(Nc1ccc(Cl)c(C(F)(F)F)c1)NC1CC2CCCC(C1)N2Cc1ccccc1 (centres undefined)	83*	1	u	50	47	52*	60*
O=c1cc(-c2ccc(O)cc2)oc2ccc3ccccc3c12	68*	-8	90*	45	x	66*	75*
Cc1ccc(CNC(=O)[C@H](C)NC(=O)C2CCN(C(=O)[C@@H]3CCCN3C(=O)OC(C)(C)C)CC2)cc1	9	0	-6	3	11	x	x
CC1CCCCC1N(C)C1CCN(C(=O)CNC(=O)/C=C/c2cccc(Cl)c2)CC1 (centres undefined)	53*	0	31	-3	41	52*	92*
CCN(CC)c1nc(-c2ccccn2)nc(-c2ccccc2)c1C#N	59*	-1	-15	x	35	38	x
COC(=O)C1=C(C(=O)OC)[C@@H]2N(Cc3ccccc3)c3ccccc3[C@@]23C[C@@H](C(=O)OC)N(C(=O)c2ccc(Br)cc2)C3=N1	96*	0	-4	0	43	86*	53*
CCOC(=O)C1=C(NC(=S)NC(=O)c2ccccc2)c2ccccc2CC1(C)CC (centres undefined)	77*	0	-5	-1	39	66*	53*
COC(=O)c1ccc(OCC2c3cc(OC)c(OC)cc3CCN2C(=O)c2ccco2)cc1 (centres undefined)	53*	-1	x	-10	12	43*	71*
Cc1ccc2cccc(NS(=O)(=O)c3ccccc3)c2n1	84*	0	-5	22	39	95*	23
O=C(CSc1nnc(-c2ccccc2F)o1)N1CCNC1=O	-18	-1	x	-2	x	x	x
COc1ccc(-c2nc3ccc(C)cn3c2NCc2ccccc2)cc1SC1CCCCC1	53*	u	-10	99*	4	31	x
Fc1ccc(C2=Nn3c(nnc3-c3n[nH]c4c3CCC4)SC2)cc1	76*	-1	-8	-10	32	44*	82*
Cc1c(-c2cccc(Cl)c2)nc2ccccc2c1C(=O)NC1CC1	1	-2	-9	3	x	x	x
Cc1cc(Br)ccc1NC(=O)c1sc2ncnc(N3CCN(c4ccccn4)CC3)c2c1C	59*	0	1	18	-4	49*	59*
COc1ccccc1CNCC(O)(c1ccc(Cl)cc1)c1ccc(Cl)cc1	54*	-1	-14	19	38	16	x
Cn1c(=O)c2c(SCC(=O)Nc3cccc(F)c3)nc(-c3ccco3)nc2n(C)c1=O	100*	1	-9	5	-20	20	x
SMILES	Mdm2 MdmX PPI	Bfl-1 A1 inh	CSC inhib	Beta cell apopt	aSyn UTR inh	Mdm2-MdmX conf	FLuc counter
CC(Oc1cccc(Cl)c1)C(=O)Nc1ccncc1 (centres undefined)	1	1	-5	1	-3	x	x
CCCCN(C(=O)CSCc1ccc(C)cc1)c1c(N)n(CCC)c(=O)[nH]c1=O	-5	0	-1	-1	13	x	x
Cc1cc(C)c(C(=O)NC2CCCc3c2cnn3-c2cccc(C)c2C)o1 (centres undefined)	78*	0	23	5	24	75*	43*
C=CCn1c(O)c(N=O)c2ccccc21	1	0	-7	-4	2	x	x
CC(Cn1cncn1)C(=O)N1CCN(S(=O)(=O)c2ccc(Cl)cc2)CC1 (centres undefined)	-11	1	-11	-6	0	x	x
COc1cccc(N2CCN(Cc3nc4ccccc4c(=O)[nH]3)CC2)c1	5	0	-13	x	-2	x	x
O=C(NCCc1ccccc1)C1CCC(Cn2c(=O)c3ccccc3n(Cc3cccc(F)c3)c2=O)CC1 (centres undefined)	49	0	-3	4	-9	x	x
CC(C)C[C@H](NC(=O)c1nc[nH]c1C(=O)N[C@@H](CC(C)C)C(=O)OC(C)(C)C)C(=O)OC(C)(C)C	80*	-3	-1	72	54	7	x
Cc1cc(/C=N/NC(=O)c2cccs2)c(C)n1-c1ccccc1	93*	-3	22	-3	-19	88*	93*
CC1=CC(C)(C)Nc2ccc(OC(=O)CN3C(=O)c4ccccc4C3=O)cc21	97*	0	14	-8	13	26	13
Nc1cc(=O)[nH]c(SCC(=O)Nc2cccc(S(=O)(=O)N3CCCCC3)c2)n1	21	0	-1	-4	x	x	x
CCCCn1c(=N)n(CC(=O)c2ccc(OC)cc2)c2ccccc21	79*	-1	1	7	-2	44*	48*
Cc1ccc2c(c1)c1c(n2CC(O)CNC(CO)(CO)CO)CCCC1 (centres undefined)	14	0	-13	0	2	x	x
N#CC(c1ccccc1)c1ccc2c(C(F)(F)F)cc(C(F)(F)F)nc2n1 (centres undefined)	68*	0	-6	93*	31	9	x
O=[N+]([O-])c1cc(-c2csc(NCCc3nc4cc(C(F)(F)F)ccc4n3CCCO)n2)ccc1Cl	-1	1	1	-8	-21	x	x
COc1cc(C2C3=C(Nc4ncnn42)c2ccccc2CC3)cc(OC)c1OC (centres undefined)	66*	0	2	35	83*	67*	131*
Cc1ccc2c(c1)C(=O)C(=O)N2CCOc1ccccc1	65*	1	53	-2	-50	46*	95*
